This is an account of results in the antibiotic and cytotoxicity screens of Wong et al. (2023).

Hit rate of the full screen: of about 39,000 compounds, about 3,300 (8.5%) were called active. The entries come from a sample that favours actives as a whole.

The subject of the assay is HepG2. Put plainly: cytotoxicity call (relative viability < 0.9). The settings on record: 10 µM.
For `C[C@@H]1CCCCO[C@@H](CN(C)Cc2ccncc2)[C@H](C)CN([C@@H](C)CO)C(=O)c2cc(NC(=O)Nc3ccccc3)ccc2O1`, the cytotoxicity call was “inactive”.

Consider `CC(C)CC#Cc1cnc2c(c1)C(=O)N([C@@H](C)CO)C[C@@H](C)[C@@H](CN(C)C(=O)c1ccc3c(c1)OCO3)O2`, for which the cytotoxicity call is “inactive”.

For the compound `C[C@H]1CN([C@@H](C)CO)C(=O)c2cc(C#Cc3ccccc3F)cnc2O[C@@H]1CN(C)S(=O)(=O)c1ccccc1`, the cytotoxicity call is “inactive”.

With `C[C@@H]1CN([C@H](C)CO)C(=O)c2cc(NC(=O)Cn3cnnn3)ccc2O[C@@H]1CN(C)S(=O)(=O)c1cn(C)cn1`, the cytotoxicity call was “inactive”.

For `C[C@@H]1CCCCO[C@@H](CN(C)C(=O)Nc2ccc3c(c2)OCO3)[C@H](C)CN([C@H](C)CO)C(=O)c2cc(NC(=O)Nc3ccccc3)ccc2O1`, the cytotoxicity call was “active”.

In the case of `CNC[C@H]1Oc2ccc(NC(=O)Cn3cnnn3)cc2CC(=O)N([C@@H](C)CO)C[C@H]1C`, the cytotoxicity call is “inactive”.

As to `CCS(=O)(=O)Nc1ccc2c(c1)C(=O)N(C)[C@@H]1CC[C@H](CC(=O)NCc3ccccc3F)O[C@@H]1CO2`, the cytotoxicity call was “inactive”.

Regarding `C[C@@H]1CN([C@H](C)CO)C(=O)c2cc(NS(=O)(=O)c3cn(C)cn3)ccc2O[C@H]1CN(C)Cc1ccc(C(=O)O)cc1`, the cytotoxicity call is “inactive”.

Consider `Cc1noc(C)c1S(=O)(=O)Nc1ccc2c(c1)C(=O)N([C@@H](C)CO)C[C@H](C)[C@@H](CN(C)Cc1ccccc1)OCCCC[C@@H](C)O2`, for which the cytotoxicity call was “inactive”.

As for `CCS(=O)(=O)Nc1ccc2c(c1)C(=O)N(C)[C@@H]1CC[C@H](CC(=O)NCc3ccccc3F)O[C@H]1CO2`, the cytotoxicity call was “inactive”.

For the compound `CC(=O)NS(=O)(=O)c1ccc(N)cc1` [listing 2 of 2 here], the cytotoxicity call was “inactive”.

On to `C[C@@H]1CN([C@H](C)CO)C(=O)c2cc(NC(=O)C3CCCCC3)ccc2O[C@@H]1CN(C)C(=O)Nc1ccc(C(F)(F)F)cc1`, for which the cytotoxicity call was “inactive”.

For `CC(C)NC(=O)N(C)C[C@H]1Oc2ccc(NC(=O)Nc3ccc4c(c3)OCO4)cc2C(=O)N([C@H](C)CO)C[C@H]1C`, the cytotoxicity call was “inactive”.

On to `Cc1noc(C)c1NC(=O)Nc1ccc2c(c1)C(=O)N([C@H](C)CO)C[C@H](C)[C@@H](CN(C)S(=O)(=O)c1ccc(F)cc1)OCCCC[C@@H](C)O2`, for which the cytotoxicity call is “inactive”.

With `C[C@@H]1CN([C@@H](C)CO)C(=O)c2cccc(NC(=O)Nc3ccc(F)cc3)c2O[C@@H]1CN(C)Cc1ccc(Oc2ccccc2)cc1`, the cytotoxicity call is “inactive”.

On to `COc1ccc(S(=O)(=O)Nc2ccc3c(c2)C(=O)N([C@H](C)CO)C[C@H](C)[C@H](CN(C)C(=O)Nc2c(C)noc2C)OCCCC[C@@H](C)O3)cc1`, for which the cytotoxicity call is “inactive”.

As to `C[C@H]1CCCCO[C@@H](CN(C)Cc2ccc(C(F)(F)F)cc2)[C@@H](C)CN([C@@H](C)CO)C(=O)c2cc(NS(=O)(=O)c3ccc(F)cc3)ccc2O1`, the cytotoxicity call was “inactive”.

As to `CNC[C@H]1Oc2ccc(NC(=O)Cn3cnnn3)cc2CC(=O)N([C@@H](C)CO)C[C@@H]1C`, the cytotoxicity call is “inactive”.

Consider `C[C@@H]1CCCCO[C@H](CN(C)Cc2ccccc2)[C@@H](C)CN([C@@H](C)CO)C(=O)c2cc(NS(=O)(=O)c3cccs3)ccc2O1`, for which the cytotoxicity call is “inactive”.

Take `CC1(C)C(=O)C=CC2(C)C1CC(=O)C1(C)C2CCC2(C)C(c3ccoc3)OC(=O)C3OC321` (centres undefined): the cytotoxicity call is “active”.

Take `COCCc1nc2c(c(=O)n(C)c(=O)n2C)n1C`: the cytotoxicity call was “inactive”.

For `Nc1cccc(-c2cccs2)c1`, the cytotoxicity call was “inactive”.

Take `CC(C)NC(=O)N(C)C[C@@H]1Oc2cc(C#Cc3cccc(F)c3)ccc2S(=O)(=O)N([C@@H](C)CO)C[C@@H]1C`: the cytotoxicity call was “inactive”.

With `O=C(C[C@@H]1C=C[C@H](NC(=O)c2cccc(F)c2)[C@H](CO)O1)NCCN1CCCC1`, the cytotoxicity call is “inactive”.

Turning to `C[C@@H]1CCCCO[C@@H](CN(C)C(=O)NC2CCCCC2)[C@H](C)CN([C@@H](C)CO)C(=O)c2cc(NC(=O)CCCCCC(=O)Nc3ccccc3N)ccc2O1`, the cytotoxicity call is “inactive”.

Turning to `C[C@@H]1CN([C@H](C)CO)C(=O)c2cc(NC(=O)c3ccncc3)ccc2O[C@H]1CN(C)Cc1ccc2c(c1)OCO2`, the cytotoxicity call is “inactive”.

As for `Cc1cccc2c1OCC[C@@H](N)C2=O`, the cytotoxicity call is “inactive”.

As for `O=C(C[C@H]1CC[C@H](NS(=O)(=O)c2ccccc2)[C@@H](CO)O1)NCc1ccncn1`, the cytotoxicity call was “inactive”.

For `COc1ccc(CN(C)C[C@H]2OCCCC[C@@H](C)Oc3ccc(NC(=O)Nc4ccc(OC)cc4)cc3C(=O)N([C@H](C)CO)C[C@H]2C)cc1`, the cytotoxicity call was “active”.

Regarding `COc1ccc(NC(=O)Nc2ccc3c(c2)CC(=O)N([C@@H](C)CO)C[C@@H](C)[C@H](CN(C)CC2CCCCC2)O3)cc1`, the cytotoxicity call is “active”.

Consider `C[C@@H]1CCCCO[C@H](CN(C)CC2CCCCC2)[C@H](C)CN([C@@H](C)CO)C(=O)c2cc(NC(=O)Nc3cccc4ccccc34)ccc2O1`, for which the cytotoxicity call was “active”.

On to `C[C@@H]1CN([C@H](C)CO)C(=O)c2cccc(NC(=O)c3ccc(-c4nccs4)cc3)c2O[C@@H]1CN(C)Cc1ccc(C(F)(F)F)cc1`, for which the cytotoxicity call was “active”.

For `CC[C@@]1(O)C[C@H](O[C@H]2C[C@H](N(C)C)[C@H](O[C@H]3C[C@H](O)[C@H](O[C@H]4CCC(=O)[C@H](C)O4)[C@H](C)O3)[C@H](C)O2)c2c(cc3c(c2O)C(=O)c2c(O)cccc2C3=O)[C@H]1C(=O)OC`, the cytotoxicity call was “active”.

Turning to `O=C1NCCc2c(O)cccc21`, the cytotoxicity call was “inactive”.

In the case of `C[C@@H]1CCCCO[C@H](CN(C)C(=O)Nc2cccc3ccccc23)[C@@H](C)CN([C@@H](C)CO)C(=O)c2cc(NC(=O)C3CCCCC3)ccc2O1`, the cytotoxicity call is “inactive”.

With `COc1cc(CC=Cc2ccccc2)c(OC)cc1O`, the cytotoxicity call was “inactive”.

`Cc1cc(C(=O)Nc2cccc3c2O[C@@H](CN(C)S(=O)(=O)c2ccc(F)cc2)[C@@H](C)CN([C@H](C)CO)C3=O)n(C)n1`: the cytotoxicity call was “inactive”.

For the compound `C[C@H](CO)N1C[C@H](C)[C@H](CN(C)CC2CC2)Oc2ccc(NS(=O)(=O)c3ccccc3)cc2CC1=O`, the cytotoxicity call was “inactive”.

Consider `Cc1noc(C)c1NC(=O)Nc1ccc2c(c1)CC(=O)N([C@@H](C)CO)C[C@H](C)[C@@H](CN(C)Cc1ccc(Oc3ccccc3)cc1)O2`, for which the cytotoxicity call is “inactive”.

As for `O=C(Nc1ccc(-c2nc3cc(NC(=O)c4ccccc4Cl)ccc3o2)cc1)c1ccccc1Cl`, the cytotoxicity call was “active”.

`N#CN=C1NC(=O)CC(=O)N1`: the cytotoxicity call was “inactive”.

For the compound `NCc1ccc(C(N)=O)cc1`, the cytotoxicity call is “inactive”.

As for `C[C@@H]1CN([C@@H](C)CO)S(=O)(=O)c2ccc(C#Cc3ccncc3)cc2O[C@@H]1CN(C)C(=O)C1CCC1`, the cytotoxicity call was “inactive”.

Turning to `C[C@@H]1CCCCO[C@H](CN(C)CC2CCCCC2)[C@H](C)CN([C@H](C)CO)C(=O)c2cc(NC(=O)Cc3ccccc3)ccc2O1`, the cytotoxicity call is “inactive”.

On to `C[C@@H]1CN([C@@H](C)CO)C(=O)c2cccc(NC(=O)NC3CCCCC3)c2O[C@@H]1CN(C)Cc1ccc(C(=O)Nc2ccccc2N)cc1`, for which the cytotoxicity call was “inactive”.

As to `C[C@@H]1CN([C@@H](C)CO)C(=O)c2cc(NC(=O)Cn3cnnn3)ccc2O[C@H]1CN(C)S(=O)(=O)c1ccc(Cl)cc1`, the cytotoxicity call is “inactive”.

Take `NCc1c(Cl)cccc1Cl`: the cytotoxicity call was “inactive”.

With `C[C@H](CO)N1C[C@H](C)[C@H](CN(C)S(=O)(=O)c2ccc(F)cc2)OCCCC[C@H](C)Oc2ccc(NC(=O)NC3CCCCC3)cc2C1=O`, the cytotoxicity call was “active”.

With `C[C@@H]1CN([C@H](C)CO)S(=O)(=O)c2ccc(C#CC3CC3)cc2O[C@H]1CN(C)C(=O)Cc1ccncc1`, the cytotoxicity call was “inactive”.

On to `CC(=O)NS(=O)(=O)c1ccc(N)cc1` [listing 1 of 2 here], for which the cytotoxicity call is “active”.

`COc1ccccc1C#Cc1ccc2c(c1)O[C@@H](CN(C)Cc1cccnc1)[C@H](C)CN([C@H](C)CO)S2(=O)=O`: the cytotoxicity call is “active”.

With `C[C@H]1CCCCO[C@H](CN(C)C(=O)Nc2ccccc2)[C@@H](C)CN([C@@H](C)CO)C(=O)c2cc(NC(=O)Nc3ccc(F)cc3)ccc2O1`, the cytotoxicity call was “active”.

`CSc1nn(C)c2cnn(C)c(=O)c12`: the cytotoxicity call is “inactive”.

With `COC(=O)[C@H](Cc1ccc(-n2cc(-c3ccc(C(=O)NO)cc3)nn2)cc1)N1CC2=C[C@H]([C@@H](O)Cc3ccccc3)n3c(=O)n(C)c(=O)n3[C@@H]2[C@@H](C2CC2)O1`, the cytotoxicity call is “inactive”.

On to `C[C@H]1CN([C@@H](C)CO)C(=O)Cc2cc(NC(=O)Nc3cccc4ccccc34)ccc2O[C@@H]1CN(C)S(=O)(=O)c1ccc(Cl)cc1`, for which the cytotoxicity call was “inactive”.

`O=C(/C=C/c1cccc(-c2cn(-c3cccc(C(=O)N4CCC5(CC4)C(=O)NCN5c4ccccc4)c3)nn2)c1)NO`: the cytotoxicity call is “inactive”.

As to `COc1ccc(S(=O)(=O)N(C)C[C@@H]2Oc3ccc(NC(=O)Cn4cnnn4)cc3CC(=O)N([C@H](C)CO)C[C@@H]2C)cc1`, the cytotoxicity call is “inactive”.

As to `CCOC(=O)Cn1cc(F)c(=O)[nH]c1=O`, the cytotoxicity call is “inactive”.

`C[C@@H]1CN([C@H](C)CO)C(=O)c2cc(NC(=O)Nc3ccc(F)cc3)ccc2O[C@@H](C)CCCCO[C@H]1CN(C)S(=O)(=O)c1ccc(F)cc1`: the cytotoxicity call is “active”.

With `C[C@@H]1CN([C@@H](C)CO)C(=O)c2cccc(NC(=O)Nc3cccc4ccccc34)c2O[C@@H]1CN(C)S(=O)(=O)c1ccc(Cl)cc1`, the cytotoxicity call is “inactive”.

Regarding `CCOC(=O)C1=C(C)NC(C)=C(C(=O)OC)C1c1cccc([N+](=O)[O-])c1` (centres undefined), the cytotoxicity call was “inactive”.

Consider `CCOC(=O)[C@@H](N)Cc1ccc(O)c(O)c1`, for which the cytotoxicity call was “inactive”.

On to `C[C@H](CO)N1C[C@H](C)[C@@H](CN(C)S(=O)(=O)c2cccs2)Oc2ccc(NS(C)(=O)=O)cc2CC1=O`, for which the cytotoxicity call is “inactive”.

As for `CCCNC(=O)N1C[C@H](C)[C@@H](OC)CN(C)C(=O)c2cc(NS(=O)(=O)CC(F)(F)F)ccc2OC[C@H]1C`, the cytotoxicity call was “inactive”.
